Screens: PubChem BioAssay, National Center for Advancing Translational Sciences (NCATS)
TRHR enhancer: allosteric enhancers of human TRH receptor. P34981. TRHR cells, fluo-8 calcium fluorescence, EC20 TRH enhancement. enhancement, % at 2 µM. hit rate 0.66% among 360,000. AID 493056; in the data active means enhancement above about 30%; further: 0% is about no effect
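TRHR-expressing cells loaded with fluo-8 calcium dye were read kinetically (ex 480/em 530) during compound addition, then stimulated with an EC20 of TRH (10 nM final). Enhancement of the Gq-mediated intracellular calcium response was scored.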
D1 potentiator: human D1 dopamine receptor positive modulation | HEK293 TREx D1 cells, calcium flux, dopamine EC20 potentiation | potentiation, % at 10 µM | hit rate 0.036% among 360,000 | AID 504651; in the data active means potentiation above about 30%; further: 0% is about no effect
Target sequence (P21728 whole entry, looked up): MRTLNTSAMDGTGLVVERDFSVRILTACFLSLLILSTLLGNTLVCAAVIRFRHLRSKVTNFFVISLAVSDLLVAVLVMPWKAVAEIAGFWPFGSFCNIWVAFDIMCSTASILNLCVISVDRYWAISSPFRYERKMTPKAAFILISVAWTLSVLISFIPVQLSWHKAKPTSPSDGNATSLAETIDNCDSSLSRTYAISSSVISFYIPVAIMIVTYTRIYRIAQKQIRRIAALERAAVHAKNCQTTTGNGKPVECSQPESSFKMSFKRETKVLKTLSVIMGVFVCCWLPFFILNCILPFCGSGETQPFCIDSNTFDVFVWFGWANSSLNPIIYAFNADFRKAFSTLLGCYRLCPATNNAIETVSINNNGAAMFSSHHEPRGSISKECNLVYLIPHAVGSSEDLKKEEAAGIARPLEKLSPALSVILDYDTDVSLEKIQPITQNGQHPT
TRHR agonist: activates the human TRH receptor. TRHR cells, calcium flux fluo-8, FDSS agonist mode. activation, % at 2 µM. hit rate 0.18% among 360,000. AID 493084; further: 0% is about no effect
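Agonist-mode FDSS calcium read (Ex 480/Em 530, 1 s cycles) in 1536-well TRHR cells with fluo-8 dye, after 10-cycle baseline and 23 nL compound addition; TRH at EC20 (10 nM final) added afterwards for the enhancer phase.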
D1 antag: human D1 dopamine receptor antagonism; P21728; HEK293 TREx D1 cells, calcium flux, dopamine EC80; stronger effect = lower value; activity change, negative = inhibition, % at 10 µM; hit rate 3.2% among 360,000; AID 504652; in the data active means activity change below about -30%; further: on the % scale 0 is the no-effect control and ±100 the full control effect
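Compound effects on dopamine-evoked calcium signalling were measured in tetracycline-induced HEK293 Trex D1 cells. Dopamine at EC80 followed a 180 s compound pre-read, and fluorescence was tracked kinetically for 180 s more.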
D1 ag: human D1 receptor agonism. HEK293 T-REx D1 cells, calcium flux, agonist mode. activation, % at 2 µM. hit rate 1% among 360,000. AID 504660; further: 0% is about no effect
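Tetracycline-induced HEK293 TREx D1 cells, force-coupled to calcium signalling, were dye-loaded with a no-wash calcium kit. Compound was pin-added after a 10 s baseline. Fluorescence was read kinetically at 1 cycle/s for 180 s, with calcium rises flagged as agonism.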
Glioma ERSR ind: ER stress response induction in glioma; U87-MG GRP78 promoter luciferase reporter, 16 h; Potency, µM, without a hit: top-dose activation, hits mostly activators; hit rate 0.02% among 420,000; active means well fitted activation curve with a large enough effect; inconclusive means small, poorly fitted or top-dose-only effect; inactive means no such curve, though single readings can be large or run the other way; further: potency means the concentration at half of the fitted maximal effect; series mostly up to about 76 µM; % of control where 0% means no effect; nearly all actives have a fitted effect of over 35% in size
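Stably transfected U87-MG glioma cells carrying a GRP78-based luciferase sensor; 16 h compound incubation. Luminescence end-point read 10 min after Bright-Glo addition at room temperature.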
* marks the source's active call; other numbers are inactive results; ? = inconclusive; . = no result shown; ! = not active in a repeat. Shown are actives, neighbours in structure and some others; about 4% of the full set was active somewhere. Unless noted, no stated cut-off is given here; in the data, active means activation above about 30%; inactive means the rest.

SMILES	TRHR enhancer	D1 potentiator	TRHR agonist	D1 antag	D1 ag	Glioma ERSR ind
Cc1cccc(OCc2nnc(SCC(=O)NCC3CCCO3)n2C)c1 (stereo unspecified)	37*	-2	0	7	-2	-2%
Fc1ccc(-n2cc(CNCCc3ccccn3)c(-c3ccccc3Cl)n2)cc1	19	-4	1	18	34*	-1%
Nc1cccc(-c2nc3ccc(C(=O)c4ccccc4)cc3[nH]2)c1	-3	-4	1	-31*	1	-3%
O=C(COc1ccccc1Cl)N1CCN(c2ccc([N+](=O)[O-])c(N3CCCCC3)c2)CC1	5	4	0	1	7	-3%
CC(=O)c1cc(C#N)c(N2CCN(c3ccccc3)CC2)nc1C	-2	-10	1	-43*	4	-1%
O=C(O)CN1C(=O)/C(=C\c2ccccc2OCc2ccc(Cl)cc2Cl)SC1=S	6	-12	-3	8	35*	-13%
CCOCCCNC(=O)c1ccc2c(=O)n(CCc3ccc(OC)c(OC)c3)c(=O)[nH]c2c1	-6	-1	0	-6	2	-2%
CSCC(C)N1CCC(Oc2cccc(C(=O)NCc3ccccn3)c2)CC1 (stereo unspecified)	1	-11	0	-63*	4	-4%
CC(C)C(NC(=O)c1ccccn1)c1nnc2n1CCN(Cc1ccc3ccccc3c1)CC2 (stereo unspecified)	.	.	.	.	.	-2%
Clc1ccc2c(N/N=C/c3ccc(Br)cc3)ccnc2c1	13	-7	-1	-43*	8	-11%
CC(C)(C)NC(=O)CN(Cc1ccco1)C(=O)CCC(=O)Nc1nccs1	0	1	0	-31*	1	-2%
Cc1cccc(Nc2n[nH]c(C)c2[N+](=O)[O-])c1	-7	-7	0	-37*	20	-1%
O=C(NC1CCCCC1)C1c2ccccc2C(=O)N1Cc1ccc2c(c1)OCO2 (stereo unspecified)	-2	-2	-1	-14	2	-5%
O=[N+]([O-])c1ccc(/C=N/NC(=S)Nc2ccccc2F)o1	-1	-4	0	-53*	3	-2%
CCOC(=O)c1cccc(NS(=O)(=O)c2c(C)[nH]c(=O)[nH]c2=O)c1	-5	-7	0	-4	3	-1%
CC1=CC(C)(C)N=C(Nc2ccc(C)cc2)S1	-4	-12	1	-33*	4	4%
CCC1CN(CCNC(=O)c2scc3c2OCCO3)Cc2cc(OC)ccc2O1 (stereo unspecified)	.	.	.	.	.	-6%
Cc1ccc(S(=O)(=O)c2nnn3c2nc(NC(C)C)c2sccc23)cc1	-7	-7	0	-30*	5	-3%
COC(=O)Cn1ccc2cc(S(=O)(=O)N3CCCCC3)ccc21	7	-1	0	-51*!	5	4%
C[C@@H](CO)[C@H](/C=C/c1ccccc1)CCO[Si](c1ccccc1)(c1ccccc1)C(C)(C)C	.	.	.	.	.	-3%
CCN(c1ccccc1)S(=O)(=O)c1ccc(Cl)c(NC(=O)COC(=O)c2cc(O)c3ccccc3c2O)c1	1	-4	1	6	3	.
Cn1c(=O)oc2cc(S(=O)(=O)N3CCCC(C(=O)N4CCc5ccccc5C4)C3)ccc21 (stereo unspecified)	-6	.	1	-38*	12	2%
CCOc1ccccc1CNS(=O)(=O)c1ccc2c(c1)CCCN2C(C)=O	-5	-5	0	-50*	9	-1%
CC(C)C(=O)N1CCN(c2ccc(NC(=O)COc3ccccc3[N+](=O)[O-])cc2)CC1	-3	-7	0	-31*	12	-8%
O=C(c1cccs1)c1cn(CCOc2ccc(F)cc2)c2ccccc12	4	-5	0	29	35*	-3%
SMILES	TRHR enhancer	D1 potentiator	TRHR agonist	D1 antag	D1 ag	Glioma ERSR ind
CCOc1ccc(OCCOC(=O)CN(C)S(=O)(=O)c2ccc(NC(C)=O)cc2)cc1	-2	-4	0	-3	10	0%
Cc1nc2[nH]c(=O)c3c(n2n1)NC1=C(C(=O)CC(C)(C)C1)C3c1ccccc1 (stereo unspecified)	0	-3	0	-51*	5	-6%
CN(C)S(=O)(=O)c1cccc(COC(=O)c2cc([N+](=O)[O-])ccc2N2CCOCC2)c1	-7	-2	0	-39*	4	0%
CN(Cc1ccc(C#CCCO)cc1)CC1CCCN(CCc2ccc(Cl)cc2)C1 (stereo unspecified)	-3	-7	0	-38*	17	-1%
Cc1cc2nc3c(=O)[nH]c(=S)[nH]c3nc2cc1NC(=O)C(F)(F)F	3	1	4	0	64*	4%
COc1ccc(C)cc1NC(=O)c1cc2c(s1)-c1ccccc1SC2	6	0	1	-32*	2	.
Nc1nonc1C(=O)NCCNCc1ccccc1	-4	2	0	-47*	4	-2%
CCN1C(=NCc2ccc(OC)cc2)N[C@@H](c2ccccc2)[C@H](C(=O)OC)[C@H]1C	31*	3	0	-2	3	-1%
Cc1nn(CCCC(=O)NCCc2ccccc2)c(=O)c2nn(-c3ccccc3)c(C)c12	-10	0	0	-36*	0	5%
O=C(COC(=O)c1cc(=O)[nH]c2ccccc12)c1ccccc1	-3	-1	0	16	1	-4%
CN(CC(=O)Nc1ccc(Cl)c(C(F)(F)F)c1)C(=O)C1(c2ccccc2)CC1	1	-6	1	-10	11	-3%
O=C(CCNC(=O)c1ccc(Cl)cc1)Nc1c(F)c(F)cc(F)c1F	0	-8	-1	-14	-2	-3%
COC(=O)C1CCN(S(=O)(=O)c2cn(C)c(=O)n(C)c2=O)CC1	9	-2	0	-4	-2	-4%
CCOc1ncccc1C(=O)OCC(=O)NCCc1ccccc1	31*	0	0	0	1	-2%
Clc1ccccc1OCc1nnc(-c2ccccc2Br)o1	-8	-2	0	-4	3	4%
CC(=O)O[C@H]1C[C@@H]2CC[C@@H]3[C@H](CC[C@]4(C)[C@H](OC(C)=O)[C@@H](N5CC[N+](C)(C)CC5)C[C@@H]34)[C@@]2(C)C[C@@H]1N1CC[N+](C)(C)CC1	.	.	.	.	.	-4%
Clc1nc(Nc2ccc(N3CCOCC3)cc2)c2ccccc2n1	1	-2	0	-12	3	-10%
O=C(C1CCN(S(=O)(=O)c2ccccc2F)CC1)N1CCc2ccccc21	-10	3	-1	-6	6	-2%
Cn1c(=O)c2c(nc(SCC(=O)NCc3ccc4c(c3)OCO4)n2Cc2ccccc2)n(C)c1=O	0	4	0	-3	-5	-1%
CN(C)S(=O)(=O)c1cccc(NC(=S)N/N=C/c2cc(Br)ccc2O)c1	8	-18	0	-11	47*	-5%
CC(=O)c1c(C)[nH]c(C(=O)OCC(=O)Nc2ccc(Cl)c(S(=O)(=O)N(C)C)c2)c1C	0	4	-1	-16	3	-3%
